Target: T1, Methionyl-tRNA synthetase, putative (Leishmania donovani (strain BPK282A1)) (UniProt E9BF75)
T1 sequence (whole entry): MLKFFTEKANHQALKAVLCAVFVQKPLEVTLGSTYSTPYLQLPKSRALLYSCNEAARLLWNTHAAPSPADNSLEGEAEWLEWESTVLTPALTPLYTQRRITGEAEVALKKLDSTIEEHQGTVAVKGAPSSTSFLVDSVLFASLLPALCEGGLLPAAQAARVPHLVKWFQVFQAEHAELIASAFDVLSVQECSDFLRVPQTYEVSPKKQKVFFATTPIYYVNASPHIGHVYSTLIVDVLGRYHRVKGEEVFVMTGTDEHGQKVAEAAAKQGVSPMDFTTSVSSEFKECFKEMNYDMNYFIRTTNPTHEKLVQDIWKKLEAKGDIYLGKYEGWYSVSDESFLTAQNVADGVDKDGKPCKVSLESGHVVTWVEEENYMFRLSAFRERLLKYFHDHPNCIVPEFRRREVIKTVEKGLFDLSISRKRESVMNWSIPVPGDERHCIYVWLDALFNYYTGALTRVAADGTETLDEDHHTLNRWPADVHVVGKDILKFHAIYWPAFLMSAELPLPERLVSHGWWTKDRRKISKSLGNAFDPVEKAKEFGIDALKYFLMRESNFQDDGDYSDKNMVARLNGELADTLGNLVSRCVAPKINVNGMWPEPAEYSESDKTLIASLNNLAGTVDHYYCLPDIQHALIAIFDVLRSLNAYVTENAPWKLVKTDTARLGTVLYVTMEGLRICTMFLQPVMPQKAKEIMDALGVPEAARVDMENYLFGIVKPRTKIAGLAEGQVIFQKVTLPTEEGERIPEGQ
Test: Leishmania donovani Methionine tRNA synthetase (LdMetRS):v7. Dose response assay
Format: functional
Parameters: conc 80 nM, time 150 minutes

CCNc1nc(Nc2ccc(F)c(F)c2)nc2c1cnn2C
PXC50 (BOTTOM 1.995747486, HILLSLOPE 0.878307732, MAX_EFFECT 82.01754386, TOP 90.74385953): 5.04
PXC50 (BOTTOM -0.278671712, HILLSLOPE 0.874738485, MAX_EFFECT 76.33587786, TOP 84.21903162): 5.21
PXC50 (BOTTOM -9.286701073, HILLSLOPE 0.734415983, MAX_EFFECT 80.15414258, TOP 112.1235893): 4.93

OCCCNc1nccc(Nc2cccc(C(F)(F)F)c2)n1
PXC50 (MAX_EFFECT 6.834532374): < 4
PXC50 (MAX_EFFECT 6.86695279): < 4
PXC50 (MAX_EFFECT 9.976247031): < 4

O=C(N1CCOCC(O)C1)C1(c2ccc(Cl)cc2)CCC1 (stereo not drawn)
PXC50 (MAX_EFFECT 0.0): < 4
PXC50 (MAX_EFFECT -0.875656743): < 4
PXC50 (MAX_EFFECT -1.449275362): < 4

Cn1ncc2c(NCCO)nc(Nc3cccc(O)c3)nc21
PXC50 (MAX_EFFECT 5.386416862): < 4
PXC50 (MAX_EFFECT 6.072106262): < 4
PXC50 (MAX_EFFECT 8.167770419): < 4

CC(CO)Nc1nc(Nc2cccc(C(F)(F)F)c2)nc2c1cnn2C (stereo not drawn)
PXC50 (MAX_EFFECT 16.69829222): < 4
PXC50 (MAX_EFFECT 21.69811321): < 4
PXC50 (MAX_EFFECT 22.37442922): < 4

COCCNc1nc(Nc2ccc(F)c(F)c2)nc2c1cnn2C
PXC50 (BOTTOM 0.0, HILLSLOPE 0.788642153, MAX_EFFECT 89.69957082, TOP 101.1762058): 5.15
PXC50 (BOTTOM 0.0, HILLSLOPE 0.880096509, MAX_EFFECT 92.63657957, TOP 99.00872691): 5.23
PXC50 (BOTTOM -0.84748474, HILLSLOPE 0.841528212, MAX_EFFECT 93.81044487, TOP 101.2621412): 5.29

Cn1ncc2c(NCCO)nc(Cl)nc21
PXC50 (MAX_EFFECT 0.234192037): < 4
PXC50 (MAX_EFFECT 8.148148148): < 4
PXC50 (MAX_EFFECT -0.662251656): < 4

NC(=O)c1cccnc1Nc1cccc(C(F)(F)F)c1
PXC50 (MAX_EFFECT 7.210626186): < 4
PXC50 (MAX_EFFECT 13.42975207): < 4
PXC50 (MAX_EFFECT 16.74008811): < 4

CN(C)c1nc(N(C)C)c2cnn(C)c2n1
PXC50 (MAX_EFFECT 10.25145068): < 4
PXC50 (MAX_EFFECT 21.69421488): < 4
PXC50 (MAX_EFFECT 22.46696035): < 4

COCCNc1cc(-c2ccccc2CCN)c2cc[nH]c2n1
PXC50 (BOTTOM -0.0153, HILLSLOPE 1.167622452, MAX_EFFECT 63.88888889, TOP 100.0): 4.2
PXC50 (MAX_EFFECT 46.30872483): < 4
PXC50 (MAX_EFFECT 46.96707106): < 4

Cc1cc(C)n(C2CN(CC(=O)N(C)Cc3cnn(C)c3)C2)n1
PXC50 (BOTTOM 1.685263138, HILLSLOPE 1.431243041, MAX_EFFECT 59.07590759, TOP 100.0): 4.06
PXC50 (MAX_EFFECT 33.33333333): < 4
PXC50 (MAX_EFFECT 44.80286738): < 4

OCCNc1nccc(Nc2cccc(F)c2)n1
PXC50 (MAX_EFFECT 6.168224299): < 4
PXC50 (MAX_EFFECT 6.404958678): < 4
PXC50 (MAX_EFFECT 9.691629956): < 4

OCCCNc1ccnc(Nc2cccc(C(F)(F)F)c2)n1
PXC50 (BOTTOM -1.471323434, HILLSLOPE 0.842843203, MAX_EFFECT 51.77570093, TOP 92.13190163): 4.16
PXC50 (BOTTOM -3.274011796, HILLSLOPE 1.62633592, MAX_EFFECT 57.93991416, TOP 100.0): 4.09
PXC50 (MAX_EFFECT 49.40617577): < 4

NCC1CCN(C2CCN(c3ccc(-c4ccco4)cc3)CC2)C1 (stereo not drawn)
PXC50 (BOTTOM 4.43866672, HILLSLOPE 0.884621075, MAX_EFFECT 64.49275362, TOP 100.0): 4.31
PXC50 (BOTTOM 4.60090898, HILLSLOPE 1.046241477, MAX_EFFECT 65.98639456, TOP 92.93543159): 4.34
PXC50 (BOTTOM 4.64806131, HILLSLOPE 0.783599422, MAX_EFFECT 54.46584939, TOP 100.0): 4.09

Cc1nc(C)n(CC2CCCN2Cc2nc(C)c3ccccc3n2)n1 (stereo not drawn)
PXC50 (BOTTOM 0.925302431, HILLSLOPE 1.017320837, MAX_EFFECT 67.36111111, TOP 99.90284223): 4.31
PXC50 (BOTTOM 1.588399375, HILLSLOPE 1.270951942, MAX_EFFECT 69.49740035, TOP 100.0): 4.3
PXC50 (BOTTOM 6.646518839, HILLSLOPE 0.950758055, MAX_EFFECT 62.41610738, TOP 100.0): 4.2

C[C@@H](CO)Nc1ccnc(Nc2cccc(C(F)(F)F)c2)n1
PXC50 (BOTTOM 1.593845471, HILLSLOPE 0.816282678, MAX_EFFECT 64.11214953, TOP 100.0): 4.29
PXC50 (BOTTOM 3.003400849, HILLSLOPE 0.886139555, MAX_EFFECT 64.25619835, TOP 100.0): 4.3
PXC50 (BOTTOM -0.445089983, HILLSLOPE 0.824021196, MAX_EFFECT 60.35242291, TOP 100.0): 4.26

O=C(CCNC(=O)c1ccccc1F)NCCNc1cccnc1
PXC50 (MAX_EFFECT 3.623188406): < 4
PXC50 (MAX_EFFECT 4.761904762): < 4
PXC50 (MAX_EFFECT 5.779334501): < 4

OCCNc1nc(Nc2ccc(F)c(F)c2)ncc1F
PXC50 (BOTTOM 4.80997506, HILLSLOPE 1.016069871, MAX_EFFECT 75.05938242, TOP 103.871029): 4.37
PXC50 (BOTTOM 6.495032966, HILLSLOPE 1.205723909, MAX_EFFECT 75.53648069, TOP 100.0): 4.33
PXC50 (BOTTOM -1.721460895, HILLSLOPE 0.874564497, MAX_EFFECT 71.96261682, TOP 100.0): 4.5

Cn1nc(Cn2ccnc2)c2c1CN(c1nccs1)C2
PXC50 (BOTTOM 0.559364067, HILLSLOPE 0.919078395, MAX_EFFECT 71.42857143, TOP 99.25901822): 4.44
PXC50 (BOTTOM -1.637231388, HILLSLOPE 0.873521348, MAX_EFFECT 76.08695652, TOP 100.0): 4.55
PXC50 (BOTTOM -15.97247073, HILLSLOPE 2.274903325, MAX_EFFECT 57.26795096, TOP 100.0): 4.1

COc1cccc(-c2noc3c2CN(c2ncnc4c2CCC4)CC3)c1
PXC50 (MAX_EFFECT 38.4057971): < 4
PXC50 (MAX_EFFECT 40.13605442): < 4
PXC50 (MAX_EFFECT 45.70928196): < 4

Cn1ccnc1CN(CCO)C(=O)C1CCN(C(=O)C2CC2)CC1
PXC50 (MAX_EFFECT 3.401360544): < 4
PXC50 (MAX_EFFECT 4.347826087): < 4
PXC50 (MAX_EFFECT 10.33274956): < 4

Reference: ChEMBL document CHEMBL3988442, “University of Dundee, Small-Polar-MMV Screening Library” (2021)
